Bioassay records deposited in PubChem by several laboratories.
Shown are actives, neighbours in structure and some others; about 3.3% of the full set was active somewhere.
Wnt bcat act: activates Wnt/beta-catenin signaling in a reporter cell assay; 1.2% of 300,000 active; activator, plate reader; AID 743398; activation, % at 9.35 µM; in the data active = activation above about 30%, passing the limit was not always enough; inconclusive = no clear call, values can overlap the other calls;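 note: 0% = neutral control wells and 100% = positive control wells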
MITF act: MITF TRPM1 promoter activation in melanoma cells | SK-MEL-5 TRPM1-promoter luciferase, 24 h; % of positive control, neutral wells = 0 | AID 588334 | 0.75% of 300,000 active | activation, % at 12.5 µM;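 active = mean activation of at least 80% with every replicate also reaching 80%; inconclusive = mean reaches 80% but some replicate falls short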;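 note: 0% = neutral control wells and 100% = parthenolide positive control wells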
esBAF inh: SWI/SNF esBAF complex inhibition. mouse ES cells, Bmi1-luciferase knock-in reporter, 24 h; 100% = twice the neutral-well signal. 2% of 350,000 active. reporter increase, % at 12.5 µM. AID 602393; in the data active = activation above about 40%; inconclusive = no clear call, values can overlap the other calls;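 note: 0% = median of the plate's neutral control wells and 100% = double that signal; a rise in the Bmi1 reporter signal indicates esBAF inhibition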
C2C12 statin: suppressors of simvastatin-induced myotoxicity in C2C12 myotubes. ATP luminescence, 48 h; scaled: DMSO 0, geranylgeraniol control 100. rescue of ATP level, % at 7.49 µM. 0.78% of 330,000 active. AID 602340;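 active = mean ATP rescue above about 67%, or every replicate alone reaching that limit, limit read from the data, passing the limit was not always enough; inconclusive = no clear call, values can overlap the other calls; inactive = mean under the limit and some replicate under it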;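 note: myotubes were challenged with 10 µM simvastatin during compound exposure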
GAA850 FXN act: increases GAA850 frataxin promoter reporter activity; HEK293 lucGAA850 FXN promoter luciferase reporter, 24 h; percent of 10 µM SAHA response; activation, % at 6 µM; 0.56% of 360,000 active; AID 540364;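 active = activation above the average of all compounds screened plus 3 SD, cutoff fixed separately per campaign, cut at about 7.5% in these data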;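 note: 0% = DMSO wells and 100% = 10 µM SAHA wells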
Starred values were filed as active, the others as inactive; ? = inconclusive; · = not tested or not shown.

SMILES | Wnt bcat act | MITF act | esBAF inh | C2C12 statin | GAA850 FXN act
COc1ccccc1C(=O)Nc1cc2cc(Br)ccc2oc1=O | -16 | -2 | 27* | · | 1
CC(=O)N(C)C[C@H]1Oc2cc(-c3ccc(C#N)cc3)ccc2S(=O)(=O)N([C@H](C)CO)C[C@@H]1C | · | · | -1 | -9 | ·
C[C@@H]1CN([C@@H](C)CO)S(=O)(=O)c2ccc(C3=CCCC3)cc2O[C@H]1CN(C)CC1CCCC1 | · | · | -5 | -176 | ·
NC(=O)c1ccccc1NC(=O)/C=C/c1cccc(Cl)c1 | · | · | 76* | -8 | 3
C[C@H]1CN([C@@H](C)CO)C(=O)c2cc(Br)cnc2O[C@H]1CN(C)Cc1ccncc1 | · | · | 7 | 17 | ·
COC(=O)C1=C(C)N(C)C(=O)NC1c1cc(Cl)cc(Cl)c1OC (configuration not stated) | · | -4 | -3 | 23 | -1
O=C(C[C@@H]1CC[C@@H]2[C@H](COC[C@H](O)CN2C(=O)c2cnccn2)O1)NCc1ccc(Oc2ccccc2)cc1 | · | · | 4 | 12 | ·
Cc1noc(C)c1S(=O)(=O)Nc1ccc2c(c1)C(=O)N([C@@H](C)CO)C[C@@H](C)[C@H](CN(C)S(=O)(=O)c1ccc(Cl)cc1)OCCCC[C@@H](C)O2 | · | · | 7 | -10 | ·
O=C(O)CSc1nnc(COc2ccc(Br)cc2)n1-c1ccccc1 | 0 | 7 | -2 | -5 | 1
Cc1noc(C)c1NC(=O)N(C)C[C@@H]1Oc2ccc(NS(=O)(=O)c3c(C)noc3C)cc2C(=O)N([C@@H](C)CO)C[C@H]1C | · | · | 8 | · | ·
CCOc1ccc2nc(N3CCCC(C(=O)N4CCN(CC)CC4)C3)sc2c1 (configuration not stated) | 4 | 9 | 39 | 116* | -1
Clc1ccc(Sc2oc(/C=N/n3cnnc3)cc2Br)cc1 | 0 | 0 | -6 | 149* | 0
CCC(=O)Nc1ccc2c(c1)C(=O)N(C)[C@@H]1CC[C@@H](CC(=O)NCc3ccccc3)O[C@@H]1CO2 | · | · | -9 | -8 | ·
C#CCN1C(=O)S/C(=C/C=C/c2ccc(N(C)C)cc2)C1=O | 45* | 32 | 79* | -7 | 4
C=CCNc1nc(-c2ccc3c(c2)OCCO3)cs1 | 42* | 29 | 1 | 5 | 5
CN(C)C(=O)[C@H]1[C@H](CO)[C@H]2Cn3c(ccc(-c4ccccc4F)c3=O)[C@@H]1N2C(=O)c1ccncc1 | · | · | -1 | -16 | ·
CCOC(=O)c1ccc(NC(=O)C2CC2)cc1 | · | 44 | 22 | -22 | 4
Cc1ccc2cc(CCNC(=O)c3cccs3)c(=O)[nH]c2c1 | 30 | 58 | 54* | -6 | 2
Cc1ccc(NC(=O)c2cc(-c3cccs3)on2)cc1 | 56* | · | 31 | 8 | 3
O=C(Nc1ncccc1O)c1ccc2c(c1)OCCO2 | 99* | 21 | 10 | 2 | 7
COc1ccc([C@H]2CC(=O)C=C(c3cccc(C#N)c3)C2)cc1 | -6 | 22 | 45* | -6 | 1
O=C(Cc1ccccc1)N1C[C@H]2[C@@H](c3ccccc31)[C@H](CO)N2C(=O)c1cccc(F)c1 | · | · | 0 | 17 | ·
O=C(NCc1ccc(Cl)cc1)c1ccc(Cl)cc1[N+](=O)[O-] | 0 | 9 | -8 | 0 | 0
O=C(Nc1cc(-c2ccccc2)[nH]n1)c1ccc(Cl)cc1 | 40* | · | 59* | -48 | 3
Nc1cccc2c1C(=O)N(C(=O)c1cccc(S(=O)(=O)N3CCCC3)c1)C2=O | · | · | -7 | 138* | 1
SMILES | Wnt bcat act | MITF act | esBAF inh | C2C12 statin | GAA850 FXN act
CCOC(=O)[C@H]1[C@H]2COc3ccc(Cl)cc3[C@@H]2N2C(=O)c3ccccc3NC(=O)[C@@]12C | -2 | 5 | 5 | 135* | -8
CCN=C1S/C(=C\c2ccc(-c3cccc(C(=O)O)c3)o2)C(=O)N1CC | · | 68 | · | · | 8.4*
O=C(Nc1ccc(F)cc1F)NC1CC1 | 0 | -6 | · | · | 0
CO[C@@H]1CN(C)C(=O)c2ccc(NS(=O)(=O)c3cn(C)cn3)cc2OC[C@@H](C)N(C)C[C@H]1C | · | · | -4 | -3 | ·
C[C@H](CO)N1C[C@H](C)[C@H](CN(C)CC2CC2)Oc2cc(/C=C/c3ccccc3)ccc2S1(=O)=O | · | · | 0 | -2 | ·
CN(c1ccc(C(=O)NCc2ccco2)cc1)S(C)(=O)=O | -2 | 4 | -1 | 107* | -1
C[C@@H]1CN([C@H](C)CO)C(=O)c2cc(NC(=O)CCCN(C)C)ccc2O[C@@H]1CN(C)S(=O)(=O)c1cccs1 | · | · | 0 | -3 | ·
COc1cc(S(=O)(=O)Nc2ncccc2C)c(OC)cc1Cl | 1 | -4 | 0 | 121* | 0
O=C(Nc1cccnc1Cl)c1cc2c(s1)-c1ccccc1OC2 | 0 | 49 | 46* | -8 | 0
C[C@H](CO)N1C[C@H](C)[C@H](CN(C)Cc2ccncc2)Oc2ncc(C#CC3CCCC3)cc2C1=O | · | · | -3 | 21 | ·
O=C(/C=C/c1ccc([N+](=O)[O-])cc1)Nc1cccnc1 | 38* | 8 | 23 | 1 | 4
CN(c1ccc(C(=O)COC(=O)C2CC2)cc1)S(C)(=O)=O | 14 | 83* | 3 | -8 | 3
COc1ccc(C#Cc2cnc3c(c2)C(=O)N([C@@H](C)CO)C[C@@H](C)[C@@H](CN(C)C(=O)Nc2cccc(OC)c2)O3)cc1 | · | · | 21 | ? | ·
Cc1ccc(-c2nc3ccc(Br)cn3c2Cc2cccc(F)c2)cc1 | -2 | · | 51* | -3 | ·
O=C(NCc1ccccc1)Oc1cccc(Cl)c1 | 3 | -6 | 12 | 106* | 1
N#C/C(=C\c1c[nH]c2ccccc12)C(=O)NC1CCCC1 | -1 | 54 | 21 | -8 | 4
COc1cccc(-n2nnnc2SCC(=O)NCCc2ccc(OC)c(OC)c2)c1 | -1 | 11 | · | · | 3
CC(=O)c1c(C)[nH]c(C(=O)Nc2nc(-c3ccccc3)c(C)s2)c1C | · | 111* | · | · | 1
Cc1ccc(C)c(NC(=O)Cn2nnc(C(=O)NCc3ccco3)c2N)c1 | -4 | -10 | -1 | 10 | -4
Cc1cccc(-n2ncc3c(Nc4ccc(F)cc4)ncnc32)c1 | 10 | 71 | 71* | -3 | 2
O=C(Cc1ccccn1)N[C@@H]1CC[C@H](CCNC(=O)c2cc(Cl)cc(Cl)c2)O[C@H]1CO | · | · | 1 | 8 | ·
CCn1cnc2c(Nc3cccc(Cl)c3)nc(C#N)nc21 | 46* | 112* | 69* | -48 | 6
CCNC(=O)C[C@@H]1CC[C@H]2[C@@H](COc3ccc(NC(=O)c4ccc5c(c4)OCO5)cc3C(=O)N2C)O1 | · | · | 5 | 3 | ·
CCN(CC)c1nc(C#N)cc(-c2ccc(OC)cc2)n1 | · | -27 | 4 | 109* | -4
C=CCSC1=NNC(c2ccc(C(C)(C)C)cc2)=NN1 | 12 | 66 | 63* | -61 | 2
COc1cccc(NC(=O)c2ccnc(N3CCC(C(=O)NCc4ccccc4OC)CC3)c2)c1 | 11 | 43 | 73* | -38 | 4
Cc1ccc(NC(=O)Nc2cnc3ccccc3c2)cc1 | 39* | ? | 4 | -39 | 4
CCOC(=O)c1sc(N/N=C/c2cccc(C)c2)nc1C | 18 | 99* | 58* | -40 | 2
Clc1ccc(Sc2ccc(/C=N/n3cnnc3)o2)cc1 | · | 4 | -1 | -4 | 1
C[C@H](CO)N1C[C@H](C)[C@H](CN(C)Cc2ccc(-c3ccccc3)cc2)Oc2ccc(NC(=O)CCCCCC(=O)Nc3ccccc3N)cc2CC1=O | · | · | -3 | 25 | ·
